Activity calls are given as the source filed them.
Assays:
[1] = E. coli DRC41 culture turbidity changes, primary screen, E. coli filamentation inducer project, strain DRC41, OD650, 48 h (AID 1152);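 also: E. coli MC1000 strain DRC41 lacking acrAB efflux pump and sulA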; details: E. coli DRC41 (acrAB sulA), higher = more signal, called active from +8 up or from −8 down
[2] = small-molecule binders of probe aLefty1, primary screen, biochemical, small-molecule microarray, 635/667 nm fluorescence (AID 1153); details: higher = more signal;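 also: score merges spot fluorescence with signal-to-noise ratio from the scanned slide images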
[3] = PSAC antagonists in infected red cells, primary screen, cell-based, P. falciparum Indochina, OD700, 1 h (AID 1154); details: P. falciparum Indochina infected RBC osmotic lysis, higher = more signal, called active from +8 up or from −8 down
[4] = PSAC antagonists in infected red cells, primary screen, cell-based, P. falciparum Indochina, OD700, 2 h (AID 1155);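 also: lysis reports solute entry through the parasite surface anion channel PSAC; channel blockers reduce lysis of infected cells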; details: P. falciparum Indochina infected erythrocytes, osmotic lysis OD700; higher = more signal, called active from +8 up or from −8 down
[5] = osmotic lysis modulators in infected erythrocytes, primary screen, PSAC antagonist project, cell-based, P. falciparum Indochina, OD700, 3 h (AID 1156); details: higher = more signal, called active from +8 up or from −8 down
[6] = PSAC antagonists in infected red cells, primary screen, cell-based, P. falciparum Indochina, OD700, 18 h (AID 1157); details: P. falciparum Indochina infected erythrocytes, osmotic lysis OD700, 18 h; higher = more signal, called active from +8 up or from −8 down
[7] = modulators of S6 phosphorylation in cells, primary screen, cell-based, A549, cytoblot, luminescence, serum-stimulated (AID 1158); details: A549 phospho-S6 cytoblot, 5 h, higher = more signal;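 also: serum-stimulated A549 lung adenocarcinoma cells; signal is phosphorylated S6 detected by cytoblot immunostaining with HRP secondary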
[8] = molecular target: NADPH oxidase 2 (Homo sapiens) (UniProt P04839); test: NOX2-dependent H2O2 signal modulators, primary screen, NOX inhibitor project, cell-based, HEK293-NOX2, PMA-stimulated, Amplex Red fluorescence (AID 1159); details: 45 min, higher = more signal, called active from +8 up or from −8 down; also: test concentration not given here
Sequence of NADPH oxidase 2 (Homo sapiens) (P04839 whole entry, looked up): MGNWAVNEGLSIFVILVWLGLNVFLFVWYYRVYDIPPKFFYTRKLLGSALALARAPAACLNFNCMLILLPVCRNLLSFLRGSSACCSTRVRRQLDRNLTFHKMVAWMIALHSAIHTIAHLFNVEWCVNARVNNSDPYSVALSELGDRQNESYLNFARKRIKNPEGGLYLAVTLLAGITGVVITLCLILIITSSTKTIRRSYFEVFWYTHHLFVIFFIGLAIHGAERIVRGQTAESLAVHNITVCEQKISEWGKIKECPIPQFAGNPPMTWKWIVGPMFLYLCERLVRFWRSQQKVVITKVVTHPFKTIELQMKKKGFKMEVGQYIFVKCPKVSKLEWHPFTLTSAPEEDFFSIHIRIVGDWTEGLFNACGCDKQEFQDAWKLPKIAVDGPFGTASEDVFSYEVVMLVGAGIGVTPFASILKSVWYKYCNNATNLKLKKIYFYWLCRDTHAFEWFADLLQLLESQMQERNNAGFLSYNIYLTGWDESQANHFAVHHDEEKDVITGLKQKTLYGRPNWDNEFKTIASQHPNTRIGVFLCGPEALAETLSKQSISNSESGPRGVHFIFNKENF

[9] = molecular target: NADPH oxidase 4 (Homo sapiens) (UniProt Q9NPH5); test: NOX4-dependent H2O2 signal modulators, primary screen, NOX inhibitor project, cell-based, HEK293-NOX4, tetracycline-induced, Amplex Red fluorescence (AID 1160); details: 45 min, higher = more signal, called active from +8 up or from −8 down
Sequence of NADPH oxidase 4 (Homo sapiens) (Q9NPH5 whole entry, looked up): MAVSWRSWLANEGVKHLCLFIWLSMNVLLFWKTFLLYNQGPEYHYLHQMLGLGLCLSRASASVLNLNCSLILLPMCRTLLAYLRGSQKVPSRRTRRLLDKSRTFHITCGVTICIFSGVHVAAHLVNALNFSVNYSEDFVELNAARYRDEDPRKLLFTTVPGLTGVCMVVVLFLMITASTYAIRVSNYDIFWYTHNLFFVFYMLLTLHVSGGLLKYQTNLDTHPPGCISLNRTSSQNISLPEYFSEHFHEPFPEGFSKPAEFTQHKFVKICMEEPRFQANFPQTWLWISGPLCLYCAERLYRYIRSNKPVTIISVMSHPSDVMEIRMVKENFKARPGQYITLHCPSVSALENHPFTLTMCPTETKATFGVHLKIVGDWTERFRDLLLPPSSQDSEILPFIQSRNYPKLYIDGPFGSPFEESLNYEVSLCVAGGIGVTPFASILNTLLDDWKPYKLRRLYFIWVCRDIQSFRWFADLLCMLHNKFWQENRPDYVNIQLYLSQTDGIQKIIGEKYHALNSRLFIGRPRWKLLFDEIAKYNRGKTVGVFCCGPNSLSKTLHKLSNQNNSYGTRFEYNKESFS

[10] = molecular target: NADPH oxidase 5 (Homo sapiens) (UniProt Q96PH1); test: NOX5-dependent H2O2 signal modulators, primary screen, NOX inhibitor project, cell-based, HEK293-NOX5, Amplex Red fluorescence (AID 1161); details: HEK293-NOX5, ionomycin, 45 min, higher = more signal
Sequence of NADPH oxidase 5 (Homo sapiens) (Q96PH1 whole entry, looked up): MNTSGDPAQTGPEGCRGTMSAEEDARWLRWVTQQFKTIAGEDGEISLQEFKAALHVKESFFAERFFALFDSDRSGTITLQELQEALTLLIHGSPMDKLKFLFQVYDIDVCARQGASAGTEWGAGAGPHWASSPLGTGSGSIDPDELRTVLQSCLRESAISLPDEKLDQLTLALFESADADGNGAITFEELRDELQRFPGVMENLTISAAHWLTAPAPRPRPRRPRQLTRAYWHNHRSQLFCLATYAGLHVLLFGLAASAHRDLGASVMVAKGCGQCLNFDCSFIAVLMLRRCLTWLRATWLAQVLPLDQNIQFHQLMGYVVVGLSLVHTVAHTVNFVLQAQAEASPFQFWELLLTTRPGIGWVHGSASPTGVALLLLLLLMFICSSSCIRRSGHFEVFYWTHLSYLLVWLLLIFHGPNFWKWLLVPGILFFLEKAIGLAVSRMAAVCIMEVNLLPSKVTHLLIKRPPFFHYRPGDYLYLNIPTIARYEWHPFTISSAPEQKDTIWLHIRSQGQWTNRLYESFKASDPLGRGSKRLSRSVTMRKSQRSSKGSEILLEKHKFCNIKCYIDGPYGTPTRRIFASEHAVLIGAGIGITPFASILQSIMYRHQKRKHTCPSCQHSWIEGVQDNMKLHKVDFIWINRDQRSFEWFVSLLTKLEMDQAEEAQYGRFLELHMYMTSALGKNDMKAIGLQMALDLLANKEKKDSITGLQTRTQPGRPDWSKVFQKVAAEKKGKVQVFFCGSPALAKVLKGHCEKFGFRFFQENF

[11] = A549 cell viability effects, profiling panel, calcein-AM fluorescence, 48 h, basal (AID 1162); details: higher = more signal; also: test concentration not given here
[12] = adipocyte viability effects, profiling panel, cell-based, 3T3-L1 adipocytes, calcein-AM fluorescence, 48 h, basal (AID 1163); details: 3T3-L1 adipocytes viability, higher = more signal; also: test concentration not given here
[13] = HepG2 cell viability effects, profiling panel, calcein-AM fluorescence, 48 h, basal (AID 1164); details: higher = more signal; also: test concentration not given here
[14] = MM1S cell viability effects, profiling panel, calcein-AM fluorescence, 48 h, basal (AID 1165); details: higher = more signal;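 also: viability of MM1S multiple myeloma cells under basal unstimulated conditions; test concentration not given here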
[15] = basal RPMI8226 viability, no added stimulus, profiling panel, cell-based, calcein-AM fluorescence, 48 h, PK04 Diversity Set (AID 1166); details: RPMI8226 myeloma viability, higher = more signal;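 also: cells grown under basal conditions without added stimulus; test concentration not given here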
[16] = basal HepG2 mitochondrial membrane potential changes, profiling panel, cell-based, JC-1 fluorescence, 24 h, 100 nL compound (AID 1167); details: higher = more signal; also: test concentration not given here
[17] = basal 3T3-L1 adipocyte mitochondrial potential changes, profiling panel, cell-based, JC-1 fluorescence, 3T3-L1 adipocytes, 24 h, 100 nL compound (AID 1168); details: JC-1 mitochondrial fluorescence, higher = more signal, called active from +8 up or from −8 down; also: test concentration not given here
[18] = basal RPMI8226 mitochondrial membrane potential changes, profiling panel, cell-based, JC-1 fluorescence, 24 h, 100 nL compound (AID 1169); details: RPMI8226 myeloma, JC-1 mitochondrial potential fluorescence, higher = more signal; also: test concentration not given here
[19] = basal MM1S mitochondrial membrane potential changes, profiling panel, cell-based, JC-1 fluorescence, 24 h, 100 nL compound (AID 1170); details: higher = more signal; also: test concentration not given here
[20] = A549 lung cancer cell viability effects, profiling panel, resazurin fluorescence, 24 h, PK04 Diversity Set (AID 1171); details: higher = more signal, called active from +8 up or from −8 down; also: test concentration not given here

| SMILES | z-score [1] | composite z-score [2] | z-score [3] | z-score [4] | z-score [5] | z-score [6] | z-score [7] | z-score [8] | z-score [9] | z-score [10] | z-score [11] | z-score [12] | z-score [13] | z-score [14] | z-score [15] | z-score [16] | z-score [17] | z-score [18] | z-score [19] | z-score [20] |
| --- | --- | --- | --- | --- | --- | --- | --- | --- | --- | --- | --- | --- | --- | --- | --- | --- | --- | --- | --- | --- |
| CCCC[C@H]1CN2[C@@H](CC[C@@H](C)[C@@H]2c2ccc(Br)cc2)C(=O)O1 | -0.461 (inactive) | -0.0275 | 2.91 (inactive) | 0.809 (inactive) | -0.192 (inactive) | 0.711 (inactive) | -0.46 | 1.43 (inactive) | 0.516 (inactive) | 1.47 | 0.214 | 0.544 | -0.189 | -0.256 | -0.238 | 0.13 | -0.206 (inactive) | -0.221 | 0.94 | 0.8 (inactive) |
| CC(C)CON=C1C[C@@H](O)[C@@H](O)[C@@H]2[C@@H]3C(=O)N(Cc4ccccc4)C(=O)[C@@H]3CC[C@H]12 | -1.41 (inactive) | -0.249 | 1.12 (inactive) | -1.19 (inactive) | 0.99 (inactive) | -1.6 (inactive) | 0.0105 | 1.48 (inactive) | 0.209 (inactive) | 0.588 | -0.216 | 0.785 | -0.155 | 0.825 | -0.48 | 0.974 | -1.26 (inactive) | -0.0623 | -0.628 | 0.312 (inactive) |
| CCOC(=O)[C@H](CC(C)C)NC(=O)CCC1CC(OC(=O)NCc2ccc3c(c2)OCO3)CC2(CCCC(COC(=O)NCCOC)O2)O1 (stereo not given in full) | -2.3 (inactive) | 0.292 | 1.3 (inactive) | 0.529 (inactive) | -0.535 (inactive) | 0.0508 (inactive) | -0.421 | -0.288 (inactive) | -0.0492 (inactive) | 0.144 | 0.0414 | -0.453 | -0.0998 | -0.418 | 0.457 | 0.11 | 0.65 (inactive) | 0.413 | -0.359 | 0.689 (inactive) |
| Cc1ccc(S(=O)(=O)N[C@@H]2COC(=O)CC=C[C@@H](C)[C@H](NS(=O)(=O)c3ccc(C)cc3)COC(=O)[C@H](C)NC(=O)CC=C[C@H]2C)cc1 | 0.328 (inactive) | -0.147 | -0.434 (inactive) | -0.159 (inactive) | -0.207 (inactive) | 0.106 (inactive) | 0.378 | -6.49 (inactive) | 0.375 (inactive) | -0.545 | 0.697 | -0.0454 | 0.428 | -0.987 | 0.158 | 0.209 | 0.099 (inactive) | 0.389 | 1.03 | -0.395 (inactive) |
| CCOC(=O)NN=C1C[C@@H](O)[C@@H](O)[C@@H]2[C@@H]3C(=O)N(CC)C(=O)[C@@H]3CC[C@H]12 | 0.539 (inactive) | -0.286 | -0.259 (inactive) | 0.072 (inactive) | -0.466 (inactive) | 0.182 (inactive) | -0.404 | -1.28 (inactive) | 0.199 (inactive) | 0.534 | 0.258 | -0.588 | 0.527 | 0.464 | 0.268 | 0.987 | -0.557 (inactive) | -0.241 | -0.809 | -0.653 (inactive) |
| OC[C@H]1O[C@H](C#Cc2ccccc2)C=C[C@@H]1O | 0.402 (inactive) | -0.425 | 1.74 (inactive) | 0.803 (inactive) | 0.802 (inactive) | 0.784 (inactive) | -0.0359 | -0.178 (inactive) | 0.662 (inactive) | 1.33 | -0.259 | 0.0466 | 0.457 | -3.41 | -1.26 | 0.552 | -0.397 (inactive) | 0.607 | -0.673 | -0.852 (inactive) |
| CC(C)=CCCC(C)=CCON=C1C[C@@H](O)[C@@H](O)[C@@H]2[C@@H]3C(=O)N(C4CCCCC4)C(=O)[C@@H]3CC[C@H]12 | 0.693 (inactive) | -0.132 | 7.24 (inactive) | 0.991 (inactive) | 1.11 (inactive) | 0.645 (inactive) | -0.319 | -0.693 (inactive) | -1.02 (inactive) | -4.91 | -0.529 | -0.735 | -0.0977 | -2.9 | -0.201 | -1.47 | -0.444 (inactive) | -0.467 | -1.4 | -0.587 (inactive) |
| C#CCCCON=C1C[C@@H](O)[C@@H](O)[C@@H]2[C@@H]3C(=O)N(C[C@@H]4CCCO4)C(=O)[C@@H]3CC[C@@H]12 | 0.225 (inactive) | 0.145 | -0.262 (inactive) | 0.284 (inactive) | -1.08 (inactive) | 0.354 (inactive) | -0.53 | -3.03 (inactive) | 0.424 (inactive) | -0.0863 | 0.137 | 1.22 | -0.396 | 0.476 | -0.0761 | -0.444 | 0.27 (inactive) | -0.193 | -0.485 | 0.0354 (inactive) |
| COCC#Cc1ccc([C@@H]2N[C@H](C(=O)O)CC[C@H]2C)cc1 | -0.0799 (inactive) | -0.194 | -0.398 (inactive) | -0.478 (inactive) | -0.571 (inactive) | -0.867 (inactive) | 2.16 | -2.01 (inactive) | 0.301 (inactive) | 0.723 | 0.681 | -0.269 | 0.654 | 0.391 | 1.14 | 0.816 | 0.727 (inactive) | -0.859 | 0.839 | -0.488 (inactive) |
| CO[C@@H]1COC(=O)[C@@H]2CCCN2C(=O)[C@@H](C)COC(=O)CCC[C@H]1C | -0.476 (inactive) | -0.241 | -0.238 (inactive) | -1.48 (inactive) | -0.0716 (inactive) | -2.21 (inactive) | 2.43 | -0.634 (inactive) | 0.0989 (inactive) | 0.43 | -0.0294 | -0.0132 | 0.586 | -0.407 | 0.498 | -0.189 | -2.2 (inactive) | -0.0065 | -1.2 | -1.07 (inactive) |
| CCCNC(=O)OC[C@H]1O[C@H](CCON=C2c3cc(OC)ccc3O[C@H](c3cccc(OC)c3)[C@H]2O)C=C[C@@H]1Oc1ccc(OC)cc1 | 0.447 (inactive) | -0.0637 | 3.13 (inactive) | 0.855 (inactive) | 0.431 (inactive) | 0.563 (inactive) | -0.641 | 0.461 (inactive) | 0.455 (inactive) | -0.473 | 0.111 | 0.752 | -0.0825 | -0.187 | -0.572 | 1.38 | -1.49 (inactive) | 0.0694 | -0.0229 | 0.409 (inactive) |
| CCOC(=O)[C@H](Cc1ccccc1)NC(=O)CCC1CC(OC(=O)NCc2cccc3ccccc23)CC2(CCCC(COC(=O)NCCc3ccc(Cl)cc3)O2)O1 (stereo not given in full) | -1.37 (inactive) | 0.539 | 7.28 (inactive) | 0.618 (inactive) | -0.552 (inactive) | -0.687 (inactive) | 0.335 | 0.694 (inactive) | 0.92 (inactive) | 0.986 | 0.893 | 0.595 | -0.397 | 0.248 | 0.859 | -0.114 | 0.237 (inactive) | -0.185 | -0.401 | 0.895 (inactive) |
| COC(=O)CC=C[C@@H](C)[C@@H](C=NOC(C)CN1CCCCc2nc(C)c(C)cc21)NS(=O)(=O)c1ccc(C)cc1 (stereo not given in full) | 0.599 (inactive) | 0.236 | -0.193 (inactive) | 0.36 (inactive) | 0.151 (inactive) | 0.0733 (inactive) | -0.134 | -0.397 (inactive) | 0.339 (inactive) | 0.266 | -0.366 | 0.61 | 0.0477 | 0.0238 | -0.141 | -0.246 | -0.442 (inactive) | -1.02 | -0.0131 | -0.204 (inactive) |
| CCN1C(=O)[C@H]2[C@H]3[C@H](O)[C@H](O)CC(=NO[C@@H]4O[C@H](CO)[C@@H](O)[C@H](O)[C@H]4O)[C@H]3CC[C@H]2C1=O | -0.462 (inactive) | -0.234 | -0.875 (inactive) | 0.0108 (inactive) | -0.677 (inactive) | 0.109 (inactive) | -0.218 | 1.4 (inactive) | 0.422 (inactive) | -1.28 | 0.212 | -0.158 | 0.298 | -0.0327 | -0.982 | -0.68 | -1.21 (inactive) | 0.0397 | 0.652 | 0.14 (inactive) |
| COCCNC(=O)OCC1CCCC2(CC(OC(=O)NCc3cccc4ccccc34)CC(CCC(=O)N[C@@H](C)C(=O)OC)O2)O1 (stereo not given in full) | 0.434 (inactive) | -0.198 | -1.58 (inactive) | -0.523 (inactive) | -1.28 (inactive) | 0.174 (inactive) | -0.582 | -0.155 (inactive) | 1.49 (inactive) | 2.08 | 1.89 | -0.812 | 0.791 | -0.215 | -0.886 | 1.64 | -0.0355 (inactive) | -0.125 | -1.16 | 1.67 (inactive) |

— PubChem BioAssay
